Consider eleven compounds from PubChem BioAssay (NCATS).

Records with an inconclusive call do not appear. The source made the active and inactive calls. Calls follow the shape of the full dose curve.

Vitamin D3 receptor (Homo sapiens), sequence (P11473 whole entry, looked up): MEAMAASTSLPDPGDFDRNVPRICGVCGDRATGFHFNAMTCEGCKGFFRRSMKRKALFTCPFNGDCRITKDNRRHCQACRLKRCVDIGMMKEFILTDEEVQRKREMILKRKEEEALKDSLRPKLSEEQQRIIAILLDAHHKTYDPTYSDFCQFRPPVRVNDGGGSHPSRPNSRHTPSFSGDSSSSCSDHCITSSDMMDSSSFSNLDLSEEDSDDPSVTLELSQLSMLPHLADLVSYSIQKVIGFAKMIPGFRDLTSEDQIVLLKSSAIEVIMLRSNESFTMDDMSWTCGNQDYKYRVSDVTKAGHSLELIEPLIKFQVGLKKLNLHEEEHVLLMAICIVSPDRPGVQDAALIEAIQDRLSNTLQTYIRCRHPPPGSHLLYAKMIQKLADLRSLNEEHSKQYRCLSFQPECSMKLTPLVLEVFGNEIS

This test has as its target Vitamin D3 receptor (Homo sapiens) (UniProt P11473). The experiment in a line: qHTS assay for small molecule agonists of vitamin D receptor signaling (AID 588543). Conditions: HEK293T VDR-UAS-bla, beta-lactamase ratio, 16 h; series mostly up to 76.8 µM. The source says: NIH Chemical Genomics Center [NCGC]
U.S. Environmental Protection Agency [EPA]
National Institutes of Environmental Health Sciences [NIEHS]
National Toxicology Program [NTP]
The Vitamin D receptor (VDR) is a member of nuclear hormone receptor superfamily and it plays a critical role in calcium homeostasis and bone metabolism. It plays a role in inducing cell differentiation, inhibiting cell growth and in thrombogenicity. So, VDR that mediates these effects represents a pharmacological target in prevention and treatment of hyperproliferative malignancies, such as cancer and psoriasis, cardiovascular, immunological, inflammatory and renal diseases etc.
NCGC Assay Protocol Summary
Using a beta-lactamase reporter-gene under control of Vitamin D receptor (VDR) response element, a cell-based assay [GeneBLAzer (VDR -UAS-bla assay developed by Invitrogen] was used to measure VDR ligands signaling. GeneBLAzer VDR -UAS-bla HEK293T cells were used with assay medium containing 2% charcoal-stripped FBS. The assay was performed in clear bottom black Greiner 1536-well plates. 1-alpha,25-Dihydroxy vitaminD3 was used as a positive control in the screen. Library compounds were measured for their ability to stimulate the reporter gene activity. Compounds were screened in a titration series in 1536-well format. The fluorescence intensity (405 nm excitation, 460/530 nm emission) was measured using an EnVision plate reader. Data was normalized relative to 1-alpha,25-Dihydroxy vitaminD3 control (50 nM, 100%) and DMSO only wells (basal, 0%). Concentration-response titration points for each compound were fitted to the Hill equation yielding concentrations of half-maximal stimulation (EC50) and maximal response (efficacy) values.
qHTS protocol for VDR beta-lactamase assay in agonist mode
[Step] [Parameter] [Value] [Description]
1. Reagent; 6 uL; 2000 cells/well
2. Incubation; 37 C for 5 hrs
4. Controls (1-alpha,25-Dihydroxy vitaminD3); 23 nL,
- Final concentrations of 50 nM and 15 nM in two columns
5. Incubation; 37 C for 16 hrs
6. Detection reagent; 1 uL of CCF4-dye
7. Incubation; RT for 2 hrs
8. Detection; Fluorescence; Envision plate reader
Background: In qHTS, concentration-response curves come from the screen itself.
With `Oc1cc(Cl)ccc1Oc1ccc(Cl)cc1Cl`, the outcome was inactive.
Consider `C[C@]12C/C(=C/O)C(=O)C[C@@H]1CC[C@@H]1[C@@H]2CC[C@@]2(C)[C@H]1CC[C@]2(C)O`, for which the outcome was inactive.
For the compound `Nc1ccncc1`, the outcome was inactive.
For `C[C@]12CCC(=O)C(O)=C1CC[C@@H]1[C@@H]2CC[C@]2(C)C(=O)CC[C@@H]12` the value was “inactive”; for `Oc1cccc2cccnc12`, “inactive”.
Turning to `CC(C)(C)CC(C)(C)c1ccc(O)cc1`, the result was inactive.
For `CNCC(O)c1ccc(O)cc1` (stereo unspecified) the value was “inactive”.
Regarding `CCCC(C)(COC(N)=O)COC(=O)NC(C)C` (stereo unspecified), the result was inactive.
For `Oc1ccccc1-c1ccccc1` the value was “inactive”; for `NCC(O)c1ccc(O)cc1` (stereo unspecified), “inactive”.
For `OCCOc1ccccc1` the value was “inactive”.
